CHX counter: counter-screen for Shiga toxin inhibitors: cycloheximide protein synthesis inhibition; cell reporter, cycloheximide protein synthesis inhibition counterscreen; max response, %; hit rate 12% among 300,000; in the data active = max response mostly above about 13%, no sharp cut-off; inactive = mostly below about 14%; also: read at 38.3 µM for the half of the compounds with a filed dose
AMA1 RON2 block: AMA1-RON2 (P. falciparum) interaction inhibition; AlphaScreen AMA1-biotinylated RON2 peptide binding; Potency, µM (highest dose often 58.2 µM), hits mostly inhibitors; hit rate 0.2% among 360,000; also: nearly all actives have a fitted effect of over 45% in size
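AMA1 (3D7) with his tag at 25 nM final met compounds first, then biotinylated RON2 peptide at 25 nM; detection used donor plus acceptor beads, 10 µg/mL apiece, read by AlphaScreen after 30 min at room temperature.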
Pf growth 48h: inhibits P. falciparum growth in the first generation, 48 h | AID 504832 | hit rate 5.9% among 310,000 | P. falciparum luciferase growth in erythrocytes, 48 h | Potency, µM (doses to about 28.7 µM), hits mostly inhibitors
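Luciferase-expressing parasites in RBCs, 2% Hct / 0.1% parasitemia final; RPMI 1640 + 0.5% Albumax; 37 C, 5% CO2, one generation; luminescence read-out, lower signal = inhibition.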
Pf growth 96h: P. falciparum growth inhibition at 96 hour, primary screen for plastid delayed-death inhibitors. P. falciparum luciferase reporter growth, 96 h. Potency, µM (doses to about 28.7 µM), usual class: inhibitors. hit rate 6.9% among 320,000
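Two parasite generations (96 h, 37 C, 5% CO2) of compound exposure in infected erythrocytes (0.05% parasitemia, 2% hematocrit). Luciferase-reporter P. falciparum; decreased luminescence indicates inhibited growth, aimed at apicoplast-acting delayed death.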
HCV inh: inhibitors of hepatitis C virus infection. Huh7.5.1 HCVcc-Cre infection, luciferase reporter, 44 h. Potency, µM (titrated, usually from 41.8 µM), most hits filed as inhibitors. hit rate 3.4% among 340,000
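Infectious HCVcc-Cre (~0.5 moi) was added to cells just after compound, with cells seeded 4 h earlier at 1,000 per well. Luciferase activity after 44 h culture reported infection; substrate was incubated 15 min at room temperature before reading.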
Shiga inhibitor: Shiga toxin inhibition; AID 2315; inhibition, % at 38.7 µM; Vero cells, Shiga toxin protein synthesis inhibition reporter; hit rate 9.2% among 290,000; in the data active = inhibition mostly above about 28%, no sharp cut-off; inactive = mostly below about 43%
Numbers stand for hits; [ ] = remark or other dose. Most compounds without a hit are left out; they make up all but 21% or so of the library. Unless noted, calls follow the shape of the dose curve; as a rule, active = well fitted curve in the direction sought with a large enough effect; inconclusive = small, poorly fitted or top-dose-only effect, or another doubt; inactive = no such curve, though single readings can be large; an effect the other way counts as inactive or inconclusive.

Results for Cc1ccc(S(=O)(=O)NC(=O)NCc2ccc(F)cc2)cc1 ?
CHX counter: inactive; AMA1 RON2 block: inactive; Pf growth 48h: inactive; Pf growth 96h: 4.1µM; HCV inh: inactive; Shiga inhibitor: inactive

How did Cc1csc(NC(=O)c2ccc3ccccc3n2)n1 do in these assays?
CHX counter: 42; AMA1 RON2 block: inactive; Pf growth 96h: inactive; HCV inh: inconclusive; Shiga inhibitor: 98

What do the screens show for `O=C(CSc1nnc(-c2ccco2)o1)Nc1c(F)cccc1F`?
AMA1 RON2 block: inactive; Pf growth 48h: inactive; Pf growth 96h: inactive; HCV inh: inactive

How did COc1ccc(/C=N\N=C(N)N)cc1 do in these assays?
CHX counter: inactive; AMA1 RON2 block: inactive; Pf growth 48h: inconclusive; Pf growth 96h: inactive; HCV inh: inconclusive; Shiga inhibitor: inactive

What do the screens show for `NS(=O)(=O)c1cccc(NC(=O)CSc2nnc(C3CC3)n2Cc2ccccc2)c1`?
CHX counter: inactive; AMA1 RON2 block: inactive; Pf growth 48h: inactive; Pf growth 96h: inactive; HCV inh: inactive; Shiga inhibitor: inactive

What do the screens show for `CC(=O)Oc1ccc(C(=O)Nc2cccc(NC(=O)c3ccco3)c2)cc1`?
CHX counter: inactive; AMA1 RON2 block: inactive; Pf growth 48h: inactive; Pf growth 96h: inconclusive; HCV inh: inactive; Shiga inhibitor: inactive

How did COC(=O)Sc1nnc(-c2ccc(Br)cc2)o1 do in these assays?
CHX counter: inactive; Pf growth 48h: inactive; Shiga inhibitor: inactive

Results for COc1ccc(N2CCN(CCCNS(=O)(=O)c3c(C)noc3/C=C/N(C)C)CC2)cc1 ?
CHX counter: inactive; Pf growth 48h: 2.94µM; Pf growth 96h: inconclusive; HCV inh: 7.94µM; Shiga inhibitor: inactive

How did CCOC(=O)c1c(NC(=O)c2ccoc2C)sc(C(=O)N(C)C)c1C do in these assays?
CHX counter: inactive; AMA1 RON2 block: inactive; Pf growth 96h: 10µM; HCV inh: inactive; Shiga inhibitor: inactive

How did O=C(C[C@H]1C/C=C\C[C@H](NC(=O)OCC2c3ccccc3-c3ccccc32)C(=O)OC[C@@H]2CCCN2C1=O)NCCO do in these assays?
AMA1 RON2 block: inactive; HCV inh: inactive

What do the screens show for `C/C(CC(=O)Nc1ccc(Cl)cc1C(F)(F)F)=N\NC(=O)c1ccccn1`?
CHX counter: 41; AMA1 RON2 block: inactive; Pf growth 48h: inactive; Pf growth 96h: inactive; HCV inh: inactive; Shiga inhibitor: 76

Results for CC(NS(=O)(=O)c1ccc(Cl)c(Cl)c1)C(=O)OCC(=O)Nc1ccc2c(c1)OCO2 (centres undefined) ?
CHX counter: inactive; AMA1 RON2 block: inactive; Pf growth 48h: inactive; Pf growth 96h: inconclusive; HCV inh: inactive; Shiga inhibitor: inactive

What do the screens show for `CCN1CCc2nc3ccccc3c(C(=O)Nc3ccc(NC(C)=O)cc3)c2C1`?
CHX counter: inactive; AMA1 RON2 block: inactive; Pf growth 48h: inactive; Pf growth 96h: inactive; HCV inh: inactive; Shiga inhibitor: inactive

Results for C=CCC1CCCCC1=C(C#N)c1ccccc1 (centres undefined) ?
AMA1 RON2 block: inactive

What do the screens show for `OC1C2(Cc3ccccc3)CN3CCN(C2)CC1(Cc1ccccc1)C3` (centres undefined)?
CHX counter: inactive; AMA1 RON2 block: inactive; Pf growth 48h: inconclusive; Pf growth 96h: 0.93µM; HCV inh: inactive; Shiga inhibitor: inactive

How did CCCNC(=O)c1cc(C2CCCCN2C(=O)OCC(C)C)on1 (centres undefined) do in these assays?
AMA1 RON2 block: inactive

How did CCOC(=O)c1c(-c2ccccc2Cl)csc1NC(=O)CSc1nc(C)cc(=O)[nH]1 do in these assays?
CHX counter: inactive; AMA1 RON2 block: inactive; Pf growth 48h: inactive; Pf growth 96h: 12µM; HCV inh: inactive; Shiga inhibitor: inactive

Results for CCOC(=O)Cc1csc(NC(=O)C(NC(=O)C2CCC(C)CC2)C(C)C)n1 (centres undefined) ?
CHX counter: inactive; AMA1 RON2 block: inactive; Pf growth 48h: inactive[0.00184 µM]; Pf growth 96h: inactive; HCV inh: inconclusive; Shiga inhibitor: inactive

What do the screens show for `Nc1cc(N)nc(SCCOc2ccccc2)n1`?
CHX counter: 36.0; AMA1 RON2 block: inactive; Pf growth 48h: inactive; Pf growth 96h: inactive; HCV inh: inactive; Shiga inhibitor: 55.4

What do the screens show for `COc1ccc(C(=O)Nc2ccc(N3CCCC3)cc2)cc1`?
CHX counter: inactive; AMA1 RON2 block: inactive; Pf growth 96h: 4.1µM; HCV inh: inactive; Shiga inhibitor: inactive

How did O=C(Cc1ccccc1)Nc1sc2c(c1C(=O)Nc1ccc(Cl)cc1)CCOC2 do in these assays?
CHX counter: inactive; Shiga inhibitor: inactive

What do the screens show for `Fc1cccc(-c2csc(-c3ccno3)n2)c1`?
CHX counter: 25; AMA1 RON2 block: inactive; Pf growth 48h: inactive; Pf growth 96h: inactive; HCV inh: inactive; Shiga inhibitor: 38

What do the screens show for `CCN(CC)C(=O)c1sc(NC(=O)c2ccoc2C)c(C(=O)OC)c1C`?
CHX counter: inactive; AMA1 RON2 block: inactive; Pf growth 48h: inactive; Pf growth 96h: inactive; HCV inh: inactive; Shiga inhibitor: inactive

Results for C=CCNC(=O)CSc1nc2cc(C(=O)OCC)ccc2n1CC ?
CHX counter: inactive; AMA1 RON2 block: inactive; Pf growth 96h: 10.4µM; HCV inh: inactive; Shiga inhibitor: inactive

Results for CCOC(=O)C1=CCN(S(=O)(=O)c2ccccc2)C1c1ccc(Cl)cc1 (centres undefined) ?
AMA1 RON2 block: inactive

What do the screens show for `Cc1cccc(NC(=S)NC(=O)CCc2ccccc2)c1`?
CHX counter: 18; AMA1 RON2 block: inactive; Pf growth 48h: inactive; Pf growth 96h: inconclusive; HCV inh: inactive; Shiga inhibitor: 72

How did O=C(NCCS(=O)(=O)NCc1cccnc1)c1ccccc1 do in these assays?
AMA1 RON2 block: inactive; Pf growth 48h: inactive; Pf growth 96h: inactive; HCV inh: inactive

How did Cc1ccc(C(=O)Nc2ccc3cn[nH]c3c2)cc1S(=O)(=O)N1CCCCC1 do in these assays?
CHX counter: 38.2; AMA1 RON2 block: inactive; Pf growth 48h: inactive; HCV inh: inactive; Shiga inhibitor: 76.4

What do the screens show for `COc1cccc(C(=O)Nc2ccc(C3CC3(Cl)Cl)cc2)c1` (centres undefined)?
CHX counter: 28; AMA1 RON2 block: inactive; Pf growth 48h: inactive; Pf growth 96h: inactive; HCV inh: inconclusive; Shiga inhibitor: 85

Results for O=C(COc1coc(CN2CCc3ccccc3C2)cc1=O)Nc1ccc(F)cc1F ?
AMA1 RON2 block: inactive; Pf growth 48h: inactive; Pf growth 96h: inconclusive; HCV inh: inconclusive
